Bioassay records deposited in PubChem by National Center for Advancing Translational Sciences (NCATS).
Compounds with a hit are over-represented: about 19% of the library has one in this group of screens.
IL1B secr inh: inflammasome signaling inhibition, IL-1 beta readout | activity change, % at 57.5 µM | THP-1 LPS/ATP IL-1B secretion, AlphaLISA, 16 h; stronger effect = lower value | 360,000 compounds, 4.7% hits; in the data active = activity change below about -50%; inconclusive = mostly about -30% to -49%
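THP-1 cells pretreated 1 hr with compounds (up to 57.5 uM final), then stimulated with LPS (250 ng/mL final) plus ATP (1.25 mM final); secreted IL-1B measured by AlphaLISA after 16 hr, decreased signal indicating inhibition.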
DT40 TDP1 CPT: DT40-hTDP1 cell growth loss with CPT. chicken DT40 Tdp1-/-;hTDP1 cells + 20 nM CPT, ATP luminescence, 48 h. Potency, µM (series often up to 46.2 µM), usual class: inhibitors. 420,000 compounds, 12% hits. AID 686979; note: nearly all actives have a fitted effect of over 55% in size
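Cell growth measured by CellTiter-Glo luminescence after a minimum 48 h, 37 C compound exposure with 20 nM CPT in Tdp1-knockout DT40 cells stably expressing hTDP1, seeded 400/well; qHTS titration format.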
HT1080-NT tox: kills 2HG-producing HT-1080-NT fibrosarcoma cells; Potency, µM (titrated, usually from 46.1 µM), usual class: cytotoxic; 360,000 compounds, 1.6% hits; HT-1080-NT fibrosarcoma viability, CellTiter-Glo ATP luminescence, 48 h;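 note: NT is the 2HG producing partner of a matched IDH1 knockdown line; nearly all actives have a fitted effect of over 55% in size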
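HT-1080-NT; 750 cells/well; 5% FBS RPMI; 48 h compound, 37 degrees C; CellTiter-Glo luminescence; curve fitting and curve-class assignment.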
HT1080 IDH1KD tx: HT-1080 IDH1 knockdown cell toxicity (counter line); Potency, µM (highest dose often 46.1 µM), hits mostly cytotoxic; AID 686971; HT-1080 IDH1 knockdown viability, ATP luminescence, 48 h; 360,000 compounds, 2% hits
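Using the IDH1-knockdown HT-1080 line run in the same batch and compound series as the NT line, viability after 48 h at 37 °C was determined by CellTiter-Glo luminescence and expressed as % activity.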
DT40 TDP1 no CPT: qHTS for Inhibitors of human tyrosyl-DNA phosphodiesterase 1 (TDP1): qHTS in cells in absence of CPT. DT40 Tdp1-/- hTDP1 cells, no CPT, ATP luminescence, 48 h. Potency, µM (titrated, usually from 46.2 µM), actives largely listed as inhibitors. 420,000 compounds, 15% hits. AID 686978, 2013; note: nearly all actives have a fitted effect of over 55% in size
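Stably hTDP1-transfected Tdp1-null chicken DT40 cells were treated with library compounds minus camptothecin and grown for at least 48 hr at 37 °C, after which cellular ATP was quantified by luminescence.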
Numbers stand for hits; 0 = inactive; ? = inconclusive; - = no result shown; [ ] = dose if it differs, or a comment. Unless noted, calls come from the whole dose curve; as a rule, active = well fitted curve in the direction sought with a large enough effect; inconclusive = small, poorly fitted or top-dose-only effect, or another doubt; inactive = no such curve, though single readings can be large; an effect the other way counts as inactive or inconclusive.

SMILES | IL1B secr inh | DT40 TDP1 CPT | HT1080-NT tox | HT1080 IDH1KD tx | DT40 TDP1 no CPT
Cc1ccccc1CNC(=O)C1CCCN(c2nnc(C)c3c(C)n(-c4ccccc4)nc23)C1 (stereo not drawn) | ? | 23µM | ? | ? | 18µM
CNC(=S)N(Cc1cccs1)Cc1cc2ccc(OC)cc2[nH]c1=O | 0 | ? | 0 | 0 | 18µM
O=C(Nc1ccccc1C(F)(F)F)N1CCC2(CC1)Oc1ccccc1C(=O)N2Cc1ccccc1F | - | ? | - | - | 16.4µM
CS(=O)(=O)N1CCc2cc(-c3csc(NCC4CCCO4)n3)ccc21 (stereo not drawn) | -68.0 | 0 | 0 | 0 | 0
COc1cc(NC(=O)c2cc(-c3ccccc3Cl)on2)cc(OC)c1OC | -81 | 2.9µM | ? | ? | 2.9µM
COc1ccc(CNc2nc3ccccc3c3nc(-c4ccccc4)nn23)cc1 | - | 0 | - | - | 12µM
COc1ccc(S(=O)(=O)Nc2ccccc2N2CCOCC2)cc1[N+](=O)[O-] | 0 | 0 | 0 | 0 | 0
Cc1cc(S(=O)(=O)Nc2ccc3ccccc3c2)c(C)s1 | 0 | 10µM | 13µM | 14µM | 11µM
CCOc1c(OC(C)=O)ccc(/C=C/c2ccc3cccc(OC(C)=O)c3n2)c1[N+](=O)[O-] | 0 | ? | ? | ? | ?
COC(=O)C[C@H]1c2cc(C(F)(F)F)ccc2S(=O)(=O)N1C1CCCC1 | 0 | 23µM | 0 | 0 | ?
CCCCCCCCCCCCCCCC(=O)NCCO | 0 | ? | ? | 0 | ?
Cc1cc(C)nc(N/N=C/c2cc(Br)ccc2O)n1 | 0 | 5.2µM | 0 | ? | 3.7µM
CC1(C(=O)NCc2ccccc2Br)CCN1Cc1c(F)cccc1F (stereo not drawn) | 0 | ? | 0 | 0 | ?
CCOC(=O)c1c(NC(=S)Nc2ccccc2)sc2c1CC(C)(C)SC2 | 0 | 16µM | 0 | 0 | ?
O=C(CCC(=O)Nc1ccccc1Cl)NNC(=O)C1CCCCC1 | 0 | 0 | 0 | 0 | 0
COC(=O)c1[nH]c2ccc(C)cc2c1NC(=O)CN1CCN(Cc2ccccc2)CC1 | 0 | 18µM | 0 | 0 | 26µM
CCN(CC)C(=O)c1sc2c(c1C)c(=O)n(-c1ccc(Cl)c(Cl)c1)c(=O)n2Cc1cc(=O)n2c(C)cccc2n1 | - | 0 | - | - | 0
COc1ccc(NS(=O)(=O)c2cc3c4c(c2)C(C)C(=O)N4CCC3)cc1 (stereo not drawn) | 0 | 0 | 0 | 0 | 0
Cn1cccc1Cc1nnc(SCC(=O)Nc2nccs2)n1CCc1ccccc1 | ? | 21µM | 0 | 0 | ?
COc1ccc(-c2ccc(/C=N/N3C(=O)C4C5C=CC(C6CC56)C4C3=O)o2)c([N+](=O)[O-])c1 (stereo not drawn) | 0 | ? | 0 | 0 | 23.1µM
O=C(COC(=O)/C=C/c1ccccc1[N+](=O)[O-])NC1CCS(=O)(=O)C1 (stereo not drawn) | 0 | 0 | 0 | 0 | 0
CC1CCN(S(=O)(=O)c2cn(CC(=O)N3CCN(C)CC3)c(=O)c3ccccc23)CC1 | 0 | 0 | 0 | 0 | 0
O=C(CSc1nc2ccccc2c(=O)n1-c1ccc(F)cc1)Nc1cc(S(=O)(=O)N2CCOCC2)ccc1Cl | 0 | ? | 0 | 0 | ?
C=CCSC1=NC(=O)/C(=C/c2cccs2)S1 | -100 | ? | 0 | 0 | ?
O=S(=O)(Nc1ccc2c(c1)OCCO2)c1cnc[nH]1 | 0 | 0 | 0 | 0 | 0
SMILES | IL1B secr inh | DT40 TDP1 CPT | HT1080-NT tox | HT1080 IDH1KD tx | DT40 TDP1 no CPT
COc1cc(C(=O)OCC#N)ccc1OCc1c(C)noc1C | 0 | ? | ? | 25.9µM | 23.1µM
COc1cccc2c(=O)n(CC(=O)Nc3ccc(F)cc3F)ccc12 | 0 | 0 | 0 | 0 | 0
Cc1ccc(C)c(C2C(C#N)=C(N)Oc3cc(C)oc(=O)c32)c1 (stereo not drawn) | 0 | 0 | 0 | 0 | 0
Cc1sc(NC(=O)c2ccccc2)c(C(c2ccc(Cl)cc2)N2CCN(CCO)CC2)c1C (stereo not drawn) | -66 | 23µM | ? | ? | 26µM
N#Cc1c(N)nc2c3c(sc(=N)c2c1N)NC(=O)CC3c1c(F)cccc1Cl (stereo not drawn) | 0 | ? | 0 | 0 | 6.5µM
Cc1nc(C(F)(F)F)ccc1C(=O)N1CCC1(C)C(=O)NS(=O)(=O)c1cccc(C#N)c1 (stereo not drawn) | 0 | 0 | 0 | 0 | 0
C=CCNC(N)=S | 0 | 0 | 0 | 0 | 0
COc1ccc(N2CCN(C(=O)COC(=O)c3oc4ccc(OC)cc4c3C)CC2)cc1 | 0 | 0 | 0 | 0 | 0
COc1ccc(CCNC(=O)COC(=O)CNS(=O)(=O)c2ccc(SC)c([N+](=O)[O-])c2)cc1 | 0 | 0 | 0 | 0 | 0
CN(C)Cc1ccccc1-c1cc(NCc2cccs2)ncn1 | - | 0 | - | - | 0
CN1CCN(c2nc(NCCOC34CC5CC(CC(C5)C3)C4)nc(OCC(F)(F)F)n2)CC1 | -80 | ? | 0 | 0 | ?
CCN1CCN(S(=O)(=O)c2ccc(Oc3ccccc3OC)cc2)CC1 | 0 | 0 | 0 | 0 | 23µM
O=C(NCCN1CCN(c2ccccc2)CC1)c1cccn2c(=O)c3cc(Cl)ccc3nc12 | 0 | ? | 0 | 0 | 18µM
COc1cccc2c1Oc1ncccc1N(C(=O)CCC(=O)NC(C)C)C2 | - | 0 | - | - | 0
COc1ccccc1NS(=O)(=O)c1ccc(NN=C2CCCC2)c([N+](=O)[O-])c1 | 0 | 18µM | 0 | 0 | 16µM
Cc1ccc(NC(=O)N2CCN(c3nnc(C)c4c(C)n(-c5ccccc5)nc34)CC2)cc1Cl | - | 0 | - | - | 0
CCOC(CNC(=O)c1cccn2c(=O)c3c(C)c(C)sc3nc12)OCC | 0 | 16µM | 0 | 0 | 18µM
CCOC(=O)N1CCN(c2c(N3CCN(c4ccc(F)cc4)CC3)c(=O)c2=O)CC1 | 0 | 0 | 0 | 0 | ?
O=c1cc(CN2CCN(c3cccc(Cl)c3)CC2)c2cc(O)c(-c3ccccc3)cc2o1 | 0 | 13µM | 0 | 0 | 18µM
Cc1nc(N2CCN(c3ccccn3)CC2)c2c(C)c(C(=O)Nc3c(C)cc(Br)cc3C)sc2n1 | ? | ? | 0 | 0 | ?
C=CCNC(=O)C(=O)Nc1ccc2c(c1)N(S(=O)(=O)c1cccs1)CCC2 | 0 | ? | 0 | ? | 23µM
COc1ccc(-c2csc(NC(=O)[C@H](C)N3C(=O)C4CC=CCC4C3=O)n2)cc1OC (stereo partly drawn) | 0 | ? | 0 | 0 | ?
COCCCN(C(=S)Nc1cccc(Cl)c1)C(C)c1ccncc1 (stereo not drawn) | 0 | 0 | 0 | 0 | 0
O=C(NN=Cc1ccc(Cl)cc1Cl)c1ccccc1 | 0 | 0 | 0 | 0 | ?
Cc1ccc(/C=C2/SC(=S)N(CCC(=O)N3CCN(C)CC3)C2=O)cc1 | 0 | ? | 0 | 0 | 18µM
CCCn1c(NC(=O)c2ccc(F)cc2)nc2ccccc21 | 0 | 0 | 0 | 0 | ?
CCOc1ccccc1-n1c(N)c(C(=O)OC)c2nc3ccccc3nc21 | - | 0 | - | - | 0
